Results filed as inconclusive are left out. Active and inactive are the calls of the source. The calls were made as follows: active = hit-call score of the fitted dose curve at least 0.9, where 1 is the maximum; inconclusive = response in the unintended direction; inactive = score below 0.9.

Estrogen receptor (Homo sapiens) + Estrogen receptor beta (Homo sapiens), sequence (P03372 whole entry, looked up): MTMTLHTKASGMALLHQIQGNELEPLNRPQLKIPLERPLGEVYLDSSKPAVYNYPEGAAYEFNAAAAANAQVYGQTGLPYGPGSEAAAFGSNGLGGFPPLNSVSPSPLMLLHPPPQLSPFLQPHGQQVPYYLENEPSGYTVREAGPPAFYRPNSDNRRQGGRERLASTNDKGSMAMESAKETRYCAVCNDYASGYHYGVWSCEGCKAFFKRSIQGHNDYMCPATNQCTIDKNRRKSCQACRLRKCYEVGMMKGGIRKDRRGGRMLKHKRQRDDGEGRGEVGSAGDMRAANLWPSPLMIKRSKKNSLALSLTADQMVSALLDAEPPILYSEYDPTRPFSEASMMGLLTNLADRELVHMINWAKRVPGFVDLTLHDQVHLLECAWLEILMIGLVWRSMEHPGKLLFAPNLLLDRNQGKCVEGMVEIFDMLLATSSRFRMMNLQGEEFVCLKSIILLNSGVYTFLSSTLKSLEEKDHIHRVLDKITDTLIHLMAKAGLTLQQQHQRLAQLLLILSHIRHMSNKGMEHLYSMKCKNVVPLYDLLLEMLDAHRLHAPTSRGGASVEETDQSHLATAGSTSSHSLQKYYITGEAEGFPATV
Estrogen receptor (Homo sapiens) + Estrogen receptor beta (Homo sapiens), sequence (Q92731 whole entry, looked up): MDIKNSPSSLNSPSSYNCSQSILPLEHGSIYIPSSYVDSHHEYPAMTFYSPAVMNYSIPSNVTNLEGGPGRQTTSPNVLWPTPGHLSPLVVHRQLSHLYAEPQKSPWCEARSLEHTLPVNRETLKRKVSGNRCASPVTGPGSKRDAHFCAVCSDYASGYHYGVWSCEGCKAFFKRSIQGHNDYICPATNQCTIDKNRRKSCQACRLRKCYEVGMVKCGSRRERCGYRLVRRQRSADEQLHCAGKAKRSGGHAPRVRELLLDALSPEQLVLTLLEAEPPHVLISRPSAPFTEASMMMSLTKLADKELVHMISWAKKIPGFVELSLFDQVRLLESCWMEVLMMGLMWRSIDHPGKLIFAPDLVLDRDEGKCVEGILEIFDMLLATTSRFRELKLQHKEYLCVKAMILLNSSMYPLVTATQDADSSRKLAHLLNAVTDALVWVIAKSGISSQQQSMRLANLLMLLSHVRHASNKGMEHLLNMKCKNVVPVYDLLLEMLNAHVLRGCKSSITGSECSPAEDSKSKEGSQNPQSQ

One experiment deals with Estrogen receptor (Homo sapiens) (UniProt P03372). The experiment in a line: OT_ER_ERaERa_1440: Odyssey Thera (OT) 24-hour HEK293T Protein-Complementation Assay for Estrogen Receptor-alpha/-alpha Homodimer (AID 2283349).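 Also: hits raise fluorescence above DMSO for agonists and antagonists alike.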 In a few lines: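 Cells (HEK293T) carrying the fragment-tagged ERα LBD (aa 310-547) pair are treated with chemical for 24 hours. Nuclear and/or cytoplasmic fluorescence is then quantified on a laser scanning cytometer. Activity is scored as signal gain against DMSO.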
Estrogen receptor (Homo sapiens), sequence (P03372 whole entry, looked up, the tested form may be a part): as the sequence (P03372 whole entry, looked up) above
Regarding `CCCc1ccccc1`, the result was inactive.
On the same count and under the same terms, the entry for `C=CN1CCCC1=O` is “inactive”; for `CC(C)CCCCCCOC(=O)C1CCCCC1C(=O)OCCCCCCC(C)C` (centres undefined) it is “inactive”; for `OC(CCl)CCl` it is “inactive”.
On the same count and under the same terms, the entry for `C[C@@H](Oc1ccc(CNC(=O)c2cccnc2Oc2ccc3c(c2)OCO3)c(F)c1)C(=O)O` is “inactive”; for `COc1cc2c(c(OC)c1OC)-c1ccc(OC)c(=O)cc1[C@@H](NC(C)=O)CC2` it is “inactive”.
On the same count and under the same terms, the same measure for `CCCCN1C(=O)[C@@H]([C@H](O)C2CCCCC2)NC(=O)C12CCN(Cc1ccc(Oc3ccc(C(=O)O)cc3)cc1)CC2`: “inactive”.
Regarding `Cc1ccc(S(=O)(=O)NC(=O)NN2CCCCCC2)cc1`, the molecule was classed as inactive.
Same read-out and setting: the same measure for `CCOC(N)=O`: “inactive”; for `CCCCOC(=O)c1ccccc1`: “inactive”.
On the same count and under the same terms, the entry for `CCCCCOC(C)=O` is “inactive”; for `O=S(=O)(O)c1ccc(N=Nc2c(O)ccc3cc(S(=O)(=O)O)ccc23)cc1` it is “inactive”; for `OCc1ccccc1` it is “inactive”.
On the same count and under the same terms, the same measure for `CNC(C)=O`: “inactive”.

The next experiment shares this target. The experiment in a line: OT_ER_ERaERa_0480: Odyssey Thera (OT) 8-hour HEK293T Protein-Complementation Assay for Estrogen Receptor-alpha/-alpha Homodimer (AID 2283351).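 Also: rise in fluorescence from reassembled reporter fragments on ERα LBD homodimer in nucleus or whole cell.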 In a few lines:
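Read-out: fluorescence intensity rise relative to DMSO, nuclear for agonists, nuclear plus cytoplasmic for antagonists. Construct is the ERα LBD (aa 310-547) homodimer fragment-complementation pair, stably expressed in HEK293T; exposure 8 h.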
For the molecule `CCCCCCCC/C=C\CCCCCCCC(=O)OC[C@@H](O)[C@H]1OC[C@H](O)[C@H]1O`, the molecule was called inactive.
On to `c1ccc2ncccc2c1`, for which the molecule was classed as inactive.
For `Cn1c(=O)c2[nH]cnc2n(C)c1=O`, the molecule was called inactive.
Same read-out and setting: the same measure for `O=C(O)[C@H](O)[C@@H](O)C(=O)O`: “inactive”.
The same measure, in the same setting: the entry for `c1ccc2cc3ccccc3cc2c1` is “inactive”; for `COCc1nnc(-c2ccc[n+]([O-])c2)n1-c1c(Cl)c(Cl)cc2[nH]c(=O)c(=O)[nH]c12` it is “inactive”.
The same measure, in the same setting: the same measure for `OC[C@H]1O[C@@](CO)(O[C@H]2O[C@H](CO)[C@@H](O)[C@H](O)[C@H]2O)[C@@H](O)[C@@H]1O`: “inactive”; for `NC(N)=O`: “inactive”.
Turning to `OCCNCCO`, the result was inactive.
Same read-out and setting: the same measure for `CC(C)CC(C)O` (centres undefined): “inactive”; for `CC(C)c1nnc2ccc(-c3ocnc3-c3cc(F)ccc3F)cn12`: “inactive”.
Still for that read-out and setting: the entry for `O=C(O)c1cccc(C(=O)O)c1` is “inactive”.
Same read-out and setting: the same measure for `CCOc1ccc2[nH]cc(C(=O)NCc3ccccc3)c(=O)c2n1`: “inactive”.
With `O=S1(=O)CCCO1`, the molecule was classed as inactive.
`NC(=O)N(O)[C@@H]1COc2cc(OCc3ccccc3)ccc21`: the call was inactive.
Consider `O=C(O)CO`, for which the molecule was classed as inactive.
Same read-out and setting: the same measure for `CC[C@H](C)C(=O)O[C@H]1C[C@H](O)C=C2C=C[C@H](C)[C@H](CC[C@@H](O)C[C@@H](O)CC(=O)O)[C@H]21`: “inactive”; for `O=C(NO)C1(NS(=O)(=O)c2ccc(Oc3ccc(F)cc3)cc2)CCOCC1`: “inactive”; for `OCCOCCOCCO`: “inactive”.
The same measure, in the same setting: the same measure for `CCCCCCCCCCCCCCO`: “inactive”; for `CCCOc1ccc(S(=O)(=O)N2CCN(CC)CC2)cc1-c1nc2c(CC)n(Cc3ccccn3)nc2c(=O)[nH]1`: “inactive”; for `NC(=O)NN=Cc1ccc([N+](=O)[O-])o1`: “inactive”.
Take `CCCc1ccccc1`: the molecule was called inactive.
Still for that read-out and setting: the same measure for `C=CN1CCCC1=O`: “inactive”; for `CC(C)CCCCCCOC(=O)C1CCCCC1C(=O)OCCCCCCC(C)C` (centres undefined): “inactive”; for `OC(CCl)CCl`: “inactive”.
With `C[C@@H](Oc1ccc(CNC(=O)c2cccnc2Oc2ccc3c(c2)OCO3)c(F)c1)C(=O)O`, the result was inactive.
On the same count and under the same terms, the entry for `COc1cc2c(c(OC)c1OC)-c1ccc(OC)c(=O)cc1[C@@H](NC(C)=O)CC2` is “inactive”; for `CCCCN1C(=O)[C@@H]([C@H](O)C2CCCCC2)NC(=O)C12CCN(Cc1ccc(Oc3ccc(C(=O)O)cc3)cc1)CC2` it is “inactive”; for `Cc1ccc(S(=O)(=O)NC(=O)NN2CCCCCC2)cc1` it is “inactive”.
For `CCOC(N)=O`, the molecule was classed as inactive.
The same measure, in the same setting: the entry for `CCCCOC(=O)c1ccccc1` is “inactive”.
On the same count and under the same terms, the same measure for `CCCCCOC(C)=O`: “inactive”; for `O=S(=O)(O)c1ccc(N=Nc2c(O)ccc3cc(S(=O)(=O)O)ccc23)cc1`: “inactive”; for `OCc1ccccc1`: “inactive”.
In the case of `CNC(C)=O`, the result was inactive.

Another experiment addresses Estrogen receptor (Homo sapiens) + Estrogen receptor beta (Homo sapiens) (UniProt P03372+Q92731). The experiment in a line: OT_ER_ERaERb_0480: Odyssey Thera (OT) 8-hour HEK293T Protein-Complementation Assay for Estrogen Receptor-alpha/-beta Heterodimer (AID 2283352). In a few lines: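 Compound added to HEK293T cells carrying split-reporter-tagged ER-alpha and ER-beta LBDs, incubated 8 hours, then imaged by laser scanning cytometer. Signal rise in nucleus, or nucleus and cytoplasm, over vehicle was fitted in the positive direction.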
`CCCCCCCC/C=C\CCCCCCCC(=O)OC[C@@H](O)[C@H]1OC[C@H](O)[C@H]1O`: the outcome was inactive.
The same measure, in the same setting: the same measure for `O=C(O)[C@H](O)[C@@H](O)C(=O)O`: “inactive”; for `c1ccc2cc3ccccc3cc2c1`: “inactive”; for `COCc1nnc(-c2ccc[n+]([O-])c2)n1-c1c(Cl)c(Cl)cc2[nH]c(=O)c(=O)[nH]c12`: “inactive”.
On the same count and under the same terms, the entry for `NC(N)=O` is “inactive”; for `CC(C)CC(C)O` (centres undefined) it is “inactive”.
The same measure, in the same setting: the entry for `CC(C)c1nnc2ccc(-c3ocnc3-c3cc(F)ccc3F)cn12` is “inactive”; for `CCOc1ccc2[nH]cc(C(=O)NCc3ccccc3)c(=O)c2n1` it is “inactive”; for `O=S1(=O)CCCO1` it is “inactive”.
In the case of `NC(=O)N(O)[C@@H]1COc2cc(OCc3ccccc3)ccc21`, the outcome was inactive.
On the same count and under the same terms, the same measure for `CC[C@H](C)C(=O)O[C@H]1C[C@H](O)C=C2C=C[C@H](C)[C@H](CC[C@@H](O)C[C@@H](O)CC(=O)O)[C@H]21`: “inactive”; for `OCCOCCOCCO`: “inactive”.
The same measure, in the same setting: the same measure for `CCCCCCCCCCCCCCO`: “inactive”.
Still for that read-out and setting: the entry for `CCCOc1ccc(S(=O)(=O)N2CCN(CC)CC2)cc1-c1nc2c(CC)n(Cc3ccccn3)nc2c(=O)[nH]1` is “inactive”.
As for `NC(=O)NN=Cc1ccc([N+](=O)[O-])o1`, the result was inactive.
Still for that read-out and setting: the entry for `CCCc1ccccc1` is “inactive”; for `CC(C)CCCCCCOC(=O)C1CCCCC1C(=O)OCCCCCCC(C)C` (centres undefined) it is “inactive”; for `OC(CCl)CCl` it is “inactive”.
Still for that read-out and setting: the entry for `C[C@@H](Oc1ccc(CNC(=O)c2cccnc2Oc2ccc3c(c2)OCO3)c(F)c1)C(=O)O` is “inactive”; for `COc1cc2c(c(OC)c1OC)-c1ccc(OC)c(=O)cc1[C@@H](NC(C)=O)CC2` it is “inactive”.
Same read-out and setting: the entry for `CCCCN1C(=O)[C@@H]([C@H](O)C2CCCCC2)NC(=O)C12CCN(Cc1ccc(Oc3ccc(C(=O)O)cc3)cc1)CC2` is “inactive”.
For `Cc1ccc(S(=O)(=O)NC(=O)NN2CCCCCC2)cc1`, the result was inactive.
On the same count and under the same terms, the same measure for `OCc1ccccc1`: “inactive”; for `CNC(C)=O`: “inactive”.

Values taken from PubChem BioAssay (EPA / NIEHS).
